By AC50 is commonly meant the midpoint of the concentration-response curve, whichever way the signal moves.

Where “and” joins values, the source holds several entries; their conditions need not be identical. Equal values may be shown once. Results filed as inconclusive are left out. A structure can be active in one record and inactive in another. Calls of active or inactive are those of the source. How the source made its calls, unless noted: active means hit-call score of the fitted dose curve at least 0.9, where 1 is the maximum; inactive means score below 0.9.

Consider seven compounds from PubChem BioAssay (EPA / NIEHS).

Assay [1] can be described thus: ACEA_ER_80hr: ACEA Biosciences xCELLigence Real-Time Cell Analysis on Estrogen Receptor Agonism for Proliferation (AID 2282667; active means hit-call score of the fitted dose curve at least 0.9, where 1 is the maximum). The note with it: T47D proliferation, impedance (xCELLigence), 80 h. Put shortly: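 Real-time impedance growth kinetics of human T-47D breast cells read 80 h after dosing, gain-of-signal fitted relative to DMSO. Compounds: 1:4 serial series, top final concentration 100 uM, n = 2.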

Assay [2] in a line: APR_HepG2_NuclearSize_1hr: Apredica 1-hour HepG2 Assay for Nuclear Size (AID 2282670). The note with it: high-content imaging, actives raise or lower the signal. Put shortly: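 Nuclear size measured by high-content imaging of Hoechst 33342 nuclear stain after formaldehyde fixation; human HepG2 line exposed 1 hr to compounds at 0.39–200 uM in 0.5% DMSO, with bidirectional curve fitting relative to DMSO.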

A short description of assay [3]: APR_HepG2_p53Act_1hr: Apredica 1-hour HepG2 Assay for p53 Activation (AID 2282671). The note with it: high-content imaging, actives raise or lower the signal. The essentials:
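After 1 h exposure (0.39–200 uM, 0.5% DMSO final, duplicates), fixed HepG2 cells were labelled with anti-p53 antibody plus Hoechst nuclear stain. Fluorescence quantified by automated 20x imaging; changes fitted in both directions against DMSO.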

Assay [4] is described as follows: APR_HepG2_MitoticArrest_1hr: Apredica 1-hour HepG2 Assay for Mitotic Arrest (AID 2282672). The settings on record: high-content imaging, actives raise or lower the signal. The essentials:
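Ten-point concentration series (0.39 to 200 uM, duplicates, 0.5% v/v DMSO) applied to human HepG2 liver cells for 1 hr. High-content imaging of phospho-histone H3 and Hoechst-stained nuclei after fixation and permeabilization; DMSO-normalised bidirectional fit.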

The nature of assay [5]: APR_HepG2_MitoMembPot_1hr: Apredica 1-hour HepG2 Assay for Mitochondrial Membrane Potential (AID 2282675). The settings on record: imaging, actives raise or lower the signal. The essentials:
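Mitochondrial membrane potential read as MitoTracker Red CMXRos intensity by automated imaging of fixed HepG2 cells. Dye at 250 nM for 30 min pre-fixation; compounds 0.39 to 200 uM for 1 hour, duplicate wells, 0.5% DMSO.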

The nature of assay [6]: APR_HepG2_CellCycleArrest_24hr: Apredica 24-hour HepG2 Assay for Cell Cycle Arrest (AID 2282905).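 Further: cell cycle arrest scored as ratio of 2N to 4N nuclear DNA content.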 The note with it: imaging, actives raise or lower the signal. Put shortly:
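After 24 h exposure at 0.39–200 uM in 0.5% DMSO, fixed cells received Hoechst 33342 staining. Imaging quantified per-nucleus DNA content; gain or loss fitted against DMSO controls.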

The nature of assay [7]: APR_HepG2_StressKinase_1hr: Apredica 1-hour HepG2 Assay for Stress Kinase (AID 2282906). The note with it: HepG2 stress kinase (phospho-c-Jun) imaging, actives raise or lower the signal. The essentials:
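High-content imaging of phospho-c-Jun immunostaining (with Hoechst nuclear identification) after a 1 h exposure of HepG2 cells to 10 concentrations from 0.39 to 200 uM, final DMSO 0.5%. Fitted bidirectionally against DMSO.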

The nature of assay [8]: APR_HepG2_NuclearSize_24hr: Apredica 24-hour HepG2 Assay for Nuclear Size (AID 2282907). The settings on record: high-content imaging, actives raise or lower the signal. The essentials: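 Nuclear size from Hoechst 33342-stained, formaldehyde-fixed HepG2 nuclei imaged by high-content microscopy, after 24 h dosing at ten concentrations from 0.39 to 200 uM in 0.5% DMSO; gain or loss relative to DMSO baseline.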

Assay [9] can be described thus: APR_HepG2_CellLoss_24hr: Apredica 24-hour HepG2 Assay for Cell Loss (AID 2282908).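 On AC50: fit in both directions so a hit may be cell loss or gain.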 The settings on record: high-content imaging. The essentials:
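Nuclei stained with Hoechst 33342 after formaldehyde fixation (3.7%) were imaged at 20x to count cells. Exposure lasted 24 hr, at ten concentrations from 0.39 to 200 uM in duplicate, with 0.5% v/v DMSO. Fit bidirectional, relative to DMSO.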

Assay [10] can be described thus: APR_HepG2_MicrotubuleCSK_24hr: Apredica 24-hour HepG2 Assay for Microtubule CSK Stabilty (AID 2282909). The note with it: HepG2 microtubule cytoskeleton imaging, actives raise or lower the signal. Put shortly:
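Fixed HepG2 cells were stained for alpha-tubulin and imaged after 24 hr exposure to ten concentrations spanning 0.39–200 uM in 0.5% DMSO. Signal change was fitted in both directions relative to DMSO; taxol was the positive control.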

Assay [11] is described as follows: APR_HepG2_MitoticArrest_24hr: Apredica 24-hour HepG2 Assay for Mitotic Arrest (AID 2282910). The note with it: high-content imaging, actives raise or lower the signal. Put shortly: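 HepG2, 24 hr dosing, 0.39–200 uM, 0.5% DMSO final. Formaldehyde-fixed, Triton-permeabilised, anti-phospho-histone H3 plus Hoechst. ArrayScan imaging at 20x; bidirectional fit vs DMSO baseline.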

Assay [12] is described as follows: APR_HepG2_MitoMembPot_24hr: Apredica 24-hour HepG2 Assay for Mitochondrial Membrane Potential (AID 2282911). The note with it: imaging, actives raise or lower the signal. The essentials: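 Mitochondrial membrane potential imaged via MitoTracker Red CMXRos (250 nM, 30 min pre-fixation) in fixed HepG2 cells with Hoechst nuclear identification. Ten concentrations 0.39–200 uM, 24 h treatment, 0.5% DMSO; CCCP as positive control.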

Assay [13] is described as follows: APR_HepG2_MitoMass_24hr: Apredica 24-hour HepG2 Assay for Mitochondrial Mass (AID 2282912). The note with it: high-content imaging, actives raise or lower the signal. Put shortly: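 Endpoint is MitoTracker Red CMXRos (250 nM, 30 min, pre-fixation) intensity from 20x high-content imaging, nuclei located by Hoechst. Human HepG2 cells received ten concentrations from 0.39 to 200 uM in 0.5% DMSO for 24 hr, duplicate wells. Bidirectional fit relative to DMSO.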

The nature of assay [14]: APR_HepG2_p53Act_24hr: Apredica 24-hour HepG2 Assay for p53 Activation (AID 2282913).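 Further: p53 protein immunofluorescence averaged per cell in HepG2 with Hoechst nuclei.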 The note with it: high-content imaging, actives raise or lower the signal. The essentials:
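Fluorescence imaging of formaldehyde-fixed HepG2 cells labelled for p53 and with Hoechst, 24 h after dosing (0.39–200 uM, duplicate wells, 0.5% v/v DMSO). Signal fitted in both directions relative to DMSO.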

Assay [15] can be described thus: APR_HepG2_CellCycleArrest_72hr: Apredica 72-hour HepG2 Assay for Cell Cycle Arrest (AID 2282914). The settings on record: high-content imaging, actives raise or lower the signal. Put shortly: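 Read-out: nuclear DNA content from Hoechst 33342 high-content imaging (20x, six fields/well) after 3.7% formaldehyde fixation, fitted bidirectionally against DMSO. Treatment was 72 h in HepG2, ten concentrations 0.39–200 uM, duplicate, 0.5% DMSO.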

Assay [16] is described as follows: APR_HepG2_MicrotubuleCSK_1hr: Apredica 1-hour HepG2 Assay for Microtubule CSK Stabilty (AID 2282669). The settings on record: HepG2 microtubule cytoskeleton imaging, actives raise or lower the signal. The essentials: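 Alpha-tubulin immunofluorescence, imaged by automated high-content microscopy with Hoechst nuclear segmentation, measured cytoskeletal change after 1 h dosing of HepG2 at 0.39–200 uM in 0.5% DMSO. Activity fitted in both directions relative to DMSO.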

The nature of assay [17]: APR_HepG2_MitoMass_1hr: Apredica 1-hour HepG2 Assay for Mitochondrial Mass (AID 2282674). The settings on record: high-content imaging, actives raise or lower the signal. Put shortly:
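Mitochondrial mass is taken from MitoTracker Red CMXRos (250 nM, 30 min, pre-fixation) fluorescence imaged at 20x in HepG2 cells. Exposure lasted 1 hr across ten concentrations, 0.39 to 200 uM, 0.5% DMSO; DMSO baseline, bidirectional fitting.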

Assay [18] is described as follows: APR_HepG2_CellLoss_1hr: Apredica 1-hour HepG2 Assay for Cell Loss (AID 2282668).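 Further: curves fitted both ways against DMSO so gain or loss of cells counts.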 The settings on record: high-content imaging. The essentials:
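Cell number comes from high-content imaging of Hoechst-labelled nuclei in fixed HepG2 cells. Cells were exposed for 1 h to ten concentrations from 0.39 to 200 uM in 0.5% DMSO. Gain or loss was fitted against DMSO controls.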

Take `CCOP(=S)(OCC)SCn1c(=O)oc2cc(Cl)ccc21`: the compound was classed as inactive in assay [1], in assay [2], in assay [3], in [4], in assay [5] and in assay [6]. Moreover, the compound was classed as inactive in assay [7], in assay [8], in [9], in assay [10], in assay [11] and in assay [12]. In addition, the result in assay [13] and in assay [14] was inactive. For the same compound, the AC50 in [15] is 85 µM (active).

`CNC(=S)S`: the call in assay [1], in assay [2], in assay [3], in assay [4], in assay [8] and in assay [12] was inactive. Moreover, the outcome in assay [13], in [14] and in [15] was inactive. Besides, the AC50 in [6] is 20.5 µM (active); in [9] it was 80.1 µM (active); in assay [11] it was 85.2 µM (active).

Regarding `C=CCC1=C(C)C(OC(=O)C2C(C=C(C)C)C2(C)C)CC1=O` (configuration not stated), the compound was called inactive in assay [1], in assay [2], in assay [3], in assay [6], in assay [8] and in [11]. The outcome in [12], in [13], in assay [14] and in assay [15] was inactive. Moreover, the concentration at half-maximal activity (AC50) in assay [5] is 100 µM (active); in assay [8], 53.2 µM (active); in assay [9] it was 55.8 µM (active) [middle of 4 runs]; in assay [11] it was 35.4 µM (active) and 43.3 µM (active) and 46.9 µM (active); in assay [12] it was 112 µM (active); in assay [13], 29 µM (active) and 48.5 µM (active) and 56.1 µM (active). Further, the AC50 was 42 µM (active) in assay [14] and 34.4 µM (active) in assay [15].

On to `CNC(=O)ON=CC(C)(C)SC`, for which the result in assay [1], in assay [16], in assay [2], in assay [3], in assay [17] and in assay [6] was inactive. Besides, the outcome in [8], in assay [9], in assay [10], in [11], in assay [12] and in [13] was inactive. Also, the compound was called inactive in assay [14] and in assay [15].

With `COc1nc(C)nc(NC(=O)NS(=O)(=O)c2ccccc2CCC(F)(F)F)n1`, the call in assay [18], in assay [2], in assay [3], in assay [6], in [8] and in [9] was inactive. In addition, the result in [10], in assay [11], in [12], in assay [13], in assay [14] and in [15] was inactive.

As for `CCNc1nc(Cl)nc(NCC)n1`, the compound was classed as inactive in assay [1], in assay [2], in assay [3], in assay [17], in [5] and in [6]. In addition, the result in assay [8], in [9], in assay [11], in [12], in [13] and in [14] was inactive. For the same compound, the result in assay [15] was inactive.

Turning to `COP(=S)(OC)Oc1nc(Cl)c(Cl)cc1Cl`, the result in [1], in [16], in [2], in assay [3], in assay [6] and in [8] was inactive. In addition, the result in [9], in [10], in assay [11], in assay [12], in [13] and in assay [14] was inactive. For the same compound, the call in assay [15] was inactive.
